Compound activity: PubChem, National Center for Advancing Translational Sciences (NCATS)
Compounds with a hit are over-represented: about 12% of the library has one in this group of screens.
HP1b chromo inh = blocks HP1-beta chromodomain binding to methylated histone tails; hit rate 0.56% among 390,000; AlphaScreen HP1-beta / biotin-H3K9me3 peptide binding; Potency, µM (titrated, usually from 114 µM), for the others: at the highest dose activity change, negative = inhibition, actives largely listed as inhibitors; also: nearly all actives have a fitted effect of over 70% in size
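AlphaScreen: HP1-beta (50 nM) preformed 30 min with biotin-H3(1-18)K9me3 peptide (50 nM) in PBS pH 7.4, 0.01% Tween-20. Compound added for 30 min at RT, then streptavidin donor/nickel chelate acceptor beads (10 ug/mL) for 30 min.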
L3MBTL1 block = L3MBTL1 (human) inhibition. Q9Y468. AlphaScreen L3MBTL1–H3K9me1 peptide binding. Potency, µM (highest dose often 57.1 µM), for the others: top-dose activity, negative = inhibition, usual class: inhibitors. hit rate 0.66% among 230,000; also: % is scaled to controls: 0 for no effect and ±100 for the full control effect; nearly all actives have a fitted effect of over 60% in size
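Read-out is AlphaScreen signal from streptavidin donor and nickel chelate acceptor beads (10 ug/mL final each) bridging L3MBTL1 (50 nM) and biotinylated K9-monomethylated H3(1-15) peptide (75 nM), after 30 min compound exposure at room temperature.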
BAZ2B inh = BAZ2B (human) inhibition | Q9UIF8 | AlphaScreen BAZ2B-H3K14Ac peptide displacement | Potency, µM (doses to about 114 µM), without a hit: at the highest dose activity change, negative = inhibition, hits mostly inhibitors | hit rate 4.4% among 360,000; also: % is scaled to controls: 0 for no effect and ±100 for the full control effect; nearly all actives have a fitted effect of over 60% in size
Target sequence (Q9UIF8 whole entry, looked up): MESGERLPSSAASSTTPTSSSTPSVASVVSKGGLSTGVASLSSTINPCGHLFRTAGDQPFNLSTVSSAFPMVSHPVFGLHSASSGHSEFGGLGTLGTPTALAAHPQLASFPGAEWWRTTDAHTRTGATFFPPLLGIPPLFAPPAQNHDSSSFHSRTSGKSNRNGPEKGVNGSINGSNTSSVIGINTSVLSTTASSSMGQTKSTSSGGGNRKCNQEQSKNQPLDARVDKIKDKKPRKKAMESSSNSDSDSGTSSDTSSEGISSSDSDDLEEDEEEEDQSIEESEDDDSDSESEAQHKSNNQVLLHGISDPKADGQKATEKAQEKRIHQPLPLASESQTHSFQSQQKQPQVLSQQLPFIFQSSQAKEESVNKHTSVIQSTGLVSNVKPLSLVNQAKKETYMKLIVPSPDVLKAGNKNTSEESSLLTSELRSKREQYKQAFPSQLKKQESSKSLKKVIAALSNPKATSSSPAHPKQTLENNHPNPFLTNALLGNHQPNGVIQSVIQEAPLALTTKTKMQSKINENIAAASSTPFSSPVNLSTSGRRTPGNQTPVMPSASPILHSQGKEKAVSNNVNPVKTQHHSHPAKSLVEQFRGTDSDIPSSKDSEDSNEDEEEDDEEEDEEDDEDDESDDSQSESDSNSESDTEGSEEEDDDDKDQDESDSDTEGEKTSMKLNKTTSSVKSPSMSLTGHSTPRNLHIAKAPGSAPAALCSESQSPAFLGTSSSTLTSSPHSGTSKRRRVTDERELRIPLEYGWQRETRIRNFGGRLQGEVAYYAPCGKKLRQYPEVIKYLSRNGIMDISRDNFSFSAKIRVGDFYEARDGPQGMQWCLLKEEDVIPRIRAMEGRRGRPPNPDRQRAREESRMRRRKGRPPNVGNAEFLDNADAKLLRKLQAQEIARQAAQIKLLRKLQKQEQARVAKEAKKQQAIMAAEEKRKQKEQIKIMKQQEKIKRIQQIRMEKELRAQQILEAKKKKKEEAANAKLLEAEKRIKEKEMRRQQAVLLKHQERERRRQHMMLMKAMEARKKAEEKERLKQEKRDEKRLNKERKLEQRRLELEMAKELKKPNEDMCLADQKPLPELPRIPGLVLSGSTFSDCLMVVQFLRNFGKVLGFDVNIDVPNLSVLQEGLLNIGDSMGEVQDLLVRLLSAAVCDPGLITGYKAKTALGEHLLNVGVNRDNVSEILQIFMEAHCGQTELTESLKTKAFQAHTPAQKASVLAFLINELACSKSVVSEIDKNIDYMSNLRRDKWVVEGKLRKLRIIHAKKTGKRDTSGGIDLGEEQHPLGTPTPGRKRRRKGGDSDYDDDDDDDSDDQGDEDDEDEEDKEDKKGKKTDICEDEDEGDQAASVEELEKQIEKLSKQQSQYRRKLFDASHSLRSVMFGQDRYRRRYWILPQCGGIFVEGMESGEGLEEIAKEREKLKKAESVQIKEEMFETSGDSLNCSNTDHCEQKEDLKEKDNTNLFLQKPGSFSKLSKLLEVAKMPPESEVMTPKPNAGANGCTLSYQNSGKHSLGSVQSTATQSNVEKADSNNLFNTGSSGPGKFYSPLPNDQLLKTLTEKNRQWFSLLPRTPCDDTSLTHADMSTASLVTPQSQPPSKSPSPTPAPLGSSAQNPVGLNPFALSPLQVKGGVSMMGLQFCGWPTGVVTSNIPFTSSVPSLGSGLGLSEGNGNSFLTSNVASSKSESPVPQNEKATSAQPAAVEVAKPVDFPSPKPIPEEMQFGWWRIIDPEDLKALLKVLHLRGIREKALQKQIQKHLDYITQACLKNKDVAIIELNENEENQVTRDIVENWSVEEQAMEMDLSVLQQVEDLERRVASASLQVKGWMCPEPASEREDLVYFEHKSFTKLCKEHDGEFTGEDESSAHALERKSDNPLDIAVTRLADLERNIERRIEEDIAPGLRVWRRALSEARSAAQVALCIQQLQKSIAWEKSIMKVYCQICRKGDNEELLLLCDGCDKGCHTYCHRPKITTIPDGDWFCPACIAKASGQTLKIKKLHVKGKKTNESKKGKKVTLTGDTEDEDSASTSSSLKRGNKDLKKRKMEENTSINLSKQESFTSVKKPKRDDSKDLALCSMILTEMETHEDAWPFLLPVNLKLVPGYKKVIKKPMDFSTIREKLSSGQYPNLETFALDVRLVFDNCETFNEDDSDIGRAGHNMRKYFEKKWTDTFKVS
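BAZ2B 50 nM plus b-H3(5-23)K14Ac 50 nM, PBS pH 7.4/0.01% Tween-20, 30 min RT; compound added (max 110 uM), 30 min RT; streptavidin donor/Ni-chelate acceptor beads 10 ug/mL final, 20 min dark; AlphaScreen read.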
JMJD2A Tudor = JMJD2A Tudor domain (human) inhibition. Potency, µM (top dose mostly 114 µM), without a hit: at the top dose activity change, negative = inhibition, hits mostly inhibitors. O75164. AlphaScreen JMJD2A-Tudor / H3K4me3 peptide binding. AID 504339. hit rate 4.4% among 390,000; also: % is scaled to controls: 0 for no effect and ±100 for the full control effect; nearly all actives have a fitted effect of over 50% in size
G9a block = G9a (human) methyltransferase inhibition; Q96KQ7; Potency, µM (series often up to 102 µM), without a hit: at the top dose activity, negative = inhibition, actives largely listed as inhibitors; hit rate 8.8% among 350,000; AID 504332; G9a H3K9 monomethylation, AlphaScreen, 2 h; also: % is scaled to controls: 0 for no effect and ±100 for the full control effect; nearly all actives have a fitted effect of over 75% in size
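Step 1: enzyme (final 20 nM) with compound, 15 min RT. Step 2: substrate peptide 500 nM and SAM 20 uM, 2 h RT. Step 3: anti-H3K9me1 antibody and AlphaScreen beads, 10 min, then plate read.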
Sfp inh = Sfp phosphopantetheinyl transferase inhibition; Biochemical Sfp PPTase activity, qHTS; Potency, µM, for the others: largest response in the series, negative = inhibition, actives largely listed as inhibitors; hit rate 3.5% among 310,000;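 also: the enzyme is Sfp with the accession as filed and its product quenches rhodamine fluorescence; 0% = enzyme reaction without inhibitor and -100% = no enzyme wells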
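Fluorescence-quenching assay: 15 nM Sfp-PPTase preincubated 15 min at room temperature with compound, then 5 uM rhodamine-CoA and 12.5 uM BHQ-2-labelled YbbR peptide added. Fluorescence (ex 525/em 598 nm) read at start and after 30 min; difference gives rate.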
The depositor's hits bear a star; ? = inconclusive; / = no result given; [ ] = dose if it differs, or a comment. Calls follow the shape of the dose curve; as a rule, active = well fitted curve in the direction sought with a large enough effect; inconclusive = small, poorly fitted or top-dose-only effect, or another doubt; inactive = no such curve, though single readings can be large; an effect the other way counts as inactive or inconclusive. Potency is read from the fitted curve at half-maximal effect.

SMILES	HP1b chromo inh	L3MBTL1 block	BAZ2B inh	JMJD2A Tudor	G9a block	Sfp inh
Fc1ccccc1CCNc1c2c(nc3ncnn13)CCCC2	47%	0%	-4%	-7%	50µM*	-4%
C=CCn1c(SCC(=O)c2ccc(O)c(O)c2)nnc1-c1cccc(C)c1	-8%	?	50µM*	?	?	/
CC1CCCN(C2=C(NS(=O)(=O)c3ccc(Cl)cc3)C(=O)c3ccccc3C2=O)C1 (configuration not stated)	6.3µM*	-18%	5µM*	8.9µM*	2.5µM*	-13%
Cc1ccc(S(=O)(=O)NN2C(=O)/C(=C/c3cccn3C)SC2=S)cc1	/	-10%	50µM*	/	45µM*	-17%
CC(C)Oc1ccc(CCc2nnc(SC(C)C(=O)O)n2-c2ccccc2)cc1 (configuration not stated)	26%[57 µM]	4%	2%	56µM*	/	12%
CCOc1ccc(S(=O)(=O)Nc2cccc(C(=O)N3CCN(c4ccc(OC)cc4)CC3)c2)cc1	-12%	/	?	?	11µM*	-3%
O=C(CCNC(=O)c1ccccc1)N=Nc1c(O)[nH]c2ccccc12	/	2%	-15%	/	6%	10%
CCOC(=O)c1c(C)oc2c1C(=O)c1ccccc1C2=O	-3%	-10%	?	-28%	13µM*	?
Cc1ccc2c(c1)N(C(=O)N1CCC(C(=O)NCc3ccccc3C)CC1)CC(C)O2 (configuration not stated)	45%	/	1%	0%	-3%[59 µM]	/
CCNc1nc(N2CCOCC2)nc(N(c2ccccc2)c2ccccc2)n1	37%	-6%	3%	-24%	?	1%
CN(C)c1ccc(CNC(=O)CCS(=O)(=O)c2ccc3c(c2)n(C)c(=O)c(=O)n3C)cc1	-27%	?	?	?	18µM*	4%
O=c1[nH]c2ccc(NC(=S)Nc3ccccc3)cc2[nH]1	-14%	/	14%	-9%[57.1 µM]	45µM*	?
CN(C)S(=O)(=O)N(CC(=O)NCCSCc1cccc(Cl)c1)c1ccccc1	44%	/	1%	5%	3%[59 µM]	/
Cc1ccc(C(=O)CSc2nnc(CNc3nc(-c4ccccc4)cs3)n2C)cc1	18%	-7%	?	-28%[11.4 µM]	35µM*	-4%
Oc1cccc(Nc2ncnc3ccccc23)c1	33%	/	2%	-4%	-5%[12.7 µM]	-2%
COc1cc(OC)c(NC(=O)c2oc3ccc4c(c3c2C)C(=O)CC(C)(C)O4)cc1Cl	48%	/	-16%	3%	0%[59 µM]	/
C[C@@]12C=Cc3occc3[C@H]1CC[C@]13CC(=O)[C@@H](CC[C@H]12)C3	1%	/	/	-19%	/	-18%
O=C(Nc1ccccn1)c1ccc2c(c1)OCCO2	17%	/	-8%	-3%	16%[59 µM]	4%
CN(C)CCCNc1cc(C(C)(C)C)nc2c(-c3ccccc3)cnn12	10%	14%	-9%	-19%	/	50µM*
CCCn1cc(S(=O)(=O)c2ccccc2)c(=O)c2cc(F)c(N3CCCC(C)C3)cc21 (configuration not stated)	23%	/	2%	-20%	10%[59 µM]	/
COc1ccc(CNC(=O)c2ccc(Cn3c(=O)c4cccn4c4cccnc43)cc2)cc1OC	10%	/	-12%	-12%	-2%[59 µM]	/
O=C(Nc1nc2c(F)cc(F)cc2s1)C1CC(=O)N(Cc2ccco2)C1 (configuration not stated)	-38%	?	?	-7%[11.4 µM]	/	10µM*
COc1ccc(/C=C/C(=O)Nc2ccc(N3CCOCC3)cc2)cc1	24%	-1%	-1%	-10%	-46%	11%
COC(=O)c1c(Oc2ccc(C(C)=O)cc2)nnc(-c2ccccc2)c1-c1ccccc1	29%	/	-27%	-33%	-32%[59 µM]	/
O=C(CCNC(=O)c1ccc(Br)cc1)NCc1ccco1	13%	-6%	13%	-8%	11%[0.501 µM]	/
COc1ccc(CCNC(=O)CSc2ccsc2[N+](=O)[O-])c(OC)c1	21%	-11%	-29%	-29%	?	11%
COc1ccc2nc(N(Cc3cccnc3)C(=O)c3ccco3)sc2c1	24%	/	-8%	-17%	-8%[59 µM]	/
Cc1ccc(S(=O)(=O)NCc2ccncc2)c(C)c1C	21%	34%	1%	-19%	/	45µM*
Cn1ncc(S(=O)(=O)Cc2ccccc2)c(Cl)c1=O	-25%	12%	?	-28%	/	6.3µM*
